What all share (conditions): mRNA level, 48 h; actives raise or lower the signal
Read-out in test [1]: Interleukin 6 Receptor (IL6R), IL6R (gene 3570)
Briefly: LTEA_HepaRG_IL6R: Life Technologies and Expression Analysis (LTEA) Assay for Interleukin 6 Receptor (IL6R) using HepaRG (AID 2283510).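 On AC50: differentiated human HepaRG liver cells in serum-free induction medium; TaqMan qRT-PCR signal normalized to ACTB GAPDH and POLR2A housekeeping genes.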 In outline:
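Cells were thawed, plated and cultured 48 h, then medium was changed to serum-free induction medium. Chemicals were added in duplicate (100 uM top, half-log steps, 0.5% DMSO) for 48 h. Lysates were analyzed by qRT-PCR for IL6R expression.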

Read-out in test [2]: Potassium channel subfamily K member 1 (KCNK1), KCNK1 (gene 3775)
Nature of the test: LTEA_HepaRG_KCNK1: Life Technologies and Expression Analysis (LTEA) Assay for Potassium channel subfamily K member 1 (KCNK1) using HepaRG (AID 2283511). In outline:
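Human HepaRG cultures receive test chemicals for 48 h in 0.5% DMSO, top concentration 100 uM with half-log dilutions. Induction or suppression of KCNK1 mRNA relative to DMSO is derived by bidirectional fitting of qRT-PCR data.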

Read-out in test [3]: Keratin 19 (KRT19), KRT19 (gene 3880)
Briefly: LTEA_HepaRG_KRT19: Life Technologies and Expression Analysis (LTEA) Assay for Keratin 19 (KRT19) using HepaRG (AID 2283512). In outline:
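KRT19 transcript measured by TaqMan qRT-PCR, referenced to three housekeeping genes, after HepaRG cells received test chemicals for 48 h. Eight half-log concentrations, top 100 uM, 0.5% DMSO vehicle; increases and decreases both fitted.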

Read-out in test [4]: JUN Transcription Factor, JUN (gene 3725)
Briefly: LTEA_HepaRG_JUN: Life Technologies and Expression Analysis (LTEA) Assay for JUN Transcription Factor using HepaRG (AID 2283513). An outline of the steps:
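Read-out is JUN transcript level by TaqMan qRT-PCR, normalized to ACTB, GAPDH and POLR2A, after 48 h chemical treatment of HepaRG cells. Concentration-response spanned eight half-log points up to 100 uM in 0.5% DMSO.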

Read-out in test [5]: Lipase C (LIPC), LIPC (gene 3990)
Briefly: LTEA_HepaRG_LIPC: Life Technologies and Expression Analysis (LTEA) Assay for Lipase C (LIPC) using HepaRG (AID 2283514). An outline of the steps:
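In this multiplexed gene-expression screen, human HepaRG cultures received test chemicals for 48 h across eight concentrations with 100 uM highest, in duplicate. Values reflect LIPC mRNA induction or suppression versus DMSO vehicle, from normalized qRT-PCR.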

Read-out in test [6]: Lipoprotein lipase (LPL), LPL (gene 4023)
Briefly: LTEA_HepaRG_LPL: Life Technologies and Expression Analysis (LTEA) Assay for Lipoprotein lipase (LPL) using HepaRG (AID 2283515). An outline of the steps:
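Concentration-response testing used half-log steps from 100 uM in 0.5% DMSO on human HepaRG cells, 48 h, duplicate wells. Phenobarbital 1 mM served as induction control; LPL mRNA was normalized to ACTB, GAPDH, POLR2A.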

Read-out in test [7]: MicroRNA 122 (MIR122), gene 406906
Nature of the test: LTEA_HepaRG_MIR122: Life Technologies and Expression Analysis (LTEA) Assay for MicroRNA 122 (MIR122) using HepaRG (AID 2283516). Further: the transcript read is the microRNA miR-122. In outline:
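Human liver HepaRG cultures receive test chemicals for 48 h at eight half-log concentrations from 100 uM. Expression is quantified by qRT-PCR with ACTB/GAPDH/POLR2A normalization and fitted bidirectionally against 0.5% DMSO.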

Read-out in test [8]: matrix metalloproteinase-10 (MMP10), MMP10 (gene 4319)
Briefly: LTEA_HepaRG_MMP10: Life Technologies and Expression Analysis (LTEA) Assay for matrix metalloproteinase-10 (MMP10) using HepaRG (AID 2283517). In outline: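 In differentiated HepaRG cultures kept in 0.5% DMSO, test chemicals act for 48 h over an eight-point range with a top dose of 100 uM. Expression is then quantified by TaqMan RT-PCR against ACTB, GAPDH and POLR2A.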

Read-out in another test: MYC, MYC (gene 4609)
Nature of the test: LTEA_HepaRG_MYC: Life Technologies and Expression Analysis (LTEA) Assay for MYC using HepaRG (AID 2283518). An outline of the steps: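 MYC transcript changes, up or down relative to 0.5% DMSO, from TaqMan qRT-PCR normalized to three housekeeping genes. Human HepaRG cultures received chemicals for 48 h at eight half-log concentrations up to 100 uM, in duplicate.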

Read-out in test [9]: matrix metalloproteinase-3 (MMP3), MMP3 (gene 4314)
Briefly: LTEA_HepaRG_MMP3: Life Technologies and Expression Analysis (LTEA) Assay for matrix metalloproteinase-3 (MMP3) using HepaRG (AID 2283519). In outline: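 Human liver HepaRG cultures received chemicals (top concentration 100 uM, 0.5% DMSO) for 48 h in duplicate. MMP3 mRNA induction or loss was then assessed via TaqMan qRT-PCR with housekeeping-gene normalisation.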

What is called AC50 is the concentration giving half of the maximal activity seen.

Active and inactive are the calls of the source. How the source made its calls: active means hit-call score of the fitted dose curve at least 0.9, where 1 is the maximum; inactive means score below 0.9.

As for `COC(=O)CCCC(=O)OC`, the result in test [1], in [2], in test [3], in [4], in test [5] and in test [6] was inactive. Moreover, the outcome in test [7] was “inactive”; in [8] it was “inactive”; with MYC, MYC (gene 4609), “inactive”; in test [9], “inactive”.

Take `CC(C)(O)c1ccc(CNC(=O)c2cccnc2Oc2ccc(F)cc2)cc1`: the result in [1], in test [2], in test [3], in test [4], in test [5] and in test [6] was inactive. In addition, the outcome in test [7] was “inactive”; in test [8], “inactive”; with MYC, MYC (gene 4609), “inactive”. The AC50 in test [9] was 73200 nM (active).

Consider `CSc1ccc(Oc2ccc(S(N)(=O)=O)cc2CN(C)C)cc1C`, for which the call in [1], in [2], in test [4], in [5], in [7] and in test [8] was inactive. For the same compound, the outcome with MYC, MYC (gene 4609) was “inactive”; in [9], “inactive”. For the same compound, the AC50 in test [3] was 50000 nM (active); in [6], 77000 nM (active).

On to `CCOCCOCCO`, for which the call in test [1], in test [2], in test [3], in test [4], in test [5] and in test [6] was inactive. Further, the outcome in test [7] is “inactive”; in test [8], “inactive”; with MYC, MYC (gene 4609), “inactive”; in test [9], “inactive”.

Consider `c1ccc2occc2c1`, for which the call in test [1], in [2], in test [3], in [4], in [5] and in [6] was inactive. For the same compound, the outcome in [7] is “inactive”; in test [8], “inactive”; in the test with MYC, MYC (gene 4609) it was “inactive”; in test [9], “inactive”.

As for `Cc1ccc(C(C)(C)C)c(O)c1`, the call in test [1], in test [2], in test [3], in test [4], in test [5] and in test [6] was inactive. Further, the outcome was “inactive” in [7]; “inactive” in test [8]; “inactive” with MYC, MYC (gene 4609); “inactive” in [9].

With `C=CCc1ccc(OC)c(OC)c1`, the call in test [1], in [2], in [3], in [4], in test [5] and in test [6] was inactive. In addition, the outcome in test [7] was “inactive”; in test [8], “inactive”; with MYC, MYC (gene 4609), “inactive”; in test [9] it was “inactive”.

Regarding `CC(=O)[C@@]1(O)CC[C@H]2[C@@H]3CCC4=CC(=O)CC[C@]4(C)[C@H]3CC[C@@]21C`, the outcome in [1], in [2], in test [3], in test [4], in test [5] and in [6] was inactive. Besides, the outcome in test [7] is “inactive”; in test [8], “inactive”; with MYC, MYC (gene 4609), “inactive”; in [9] it was “inactive”.

For `Cn1cnc2c1c(=O)[nH]c(=O)n2C`, the compound was classed as inactive in test [1], in test [2], in [3], in test [4], in [5] and in test [6]. The outcome in test [7], in test [8] and in [9] was inactive.

`CC(C)(C)c1ccccc1`: the compound was called inactive in test [1], in test [2], in test [3], in test [4], in test [5] and in test [6]. The result in test [7], in [8] and in [9] was inactive.

As for `NC=O`, the compound was classed as inactive in test [1], in test [2], in [3], in test [4], in test [5] and in [6]. The compound was called inactive in test [7], in test [8] and in test [9].

`O=C(O)CC(O)(CC(=O)O)C(=O)O`: the compound was called inactive in test [1], in test [2], in test [3], in test [4], in test [5] and in test [6]. Also, the outcome in test [7] is “inactive”; in [8], “inactive”; with MYC, MYC (gene 4609), “inactive”; in [9], “inactive”.

`CC(C)c1cccc(C(C)C)c1NC(=O)NS(=O)(=O)c1cc(C(C)(C)O)co1`: the result in test [1], in test [2], in test [3], in test [4], in test [5] and in test [6] was inactive. The result in test [7], in test [8] and in test [9] was inactive.

Regarding `O=Cc1ccccc1C=O`, the outcome in test [1], in test [2], in test [3], in [4], in [5] and in test [6] was inactive. Further, the outcome in test [7], in [8] and in test [9] was inactive.

Take `CC(C)NCC(O)c1ccc(O)c(O)c1` (stereo not drawn): the AC50 is 9920 nM (active) in test [1], 149 nM (active) in test [3], 227 nM (active) in [5] and 319 nM (active) in test [6]. In addition, the compound was called inactive in test [2], in [4], in [7], in [8] and in test [9].

Take `CCCCCCC(CCCCCCCCCCC(=O)OCC(COC(C)=O)OC(C)=O)OC(C)=O` (stereo not drawn): the call in test [1], in test [2], in [3], in test [4], in test [5] and in [6] was inactive. Moreover, the outcome in test [7] was “inactive”; in test [8] it was “inactive”; with MYC, MYC (gene 4609), “inactive”; in test [9], “inactive”.

As for `O=C(O)c1cccnc1`, the outcome in test [1], in test [2], in test [3], in test [4], in test [5] and in test [6] was inactive. Besides, the outcome is “inactive” in test [7]; “inactive” in [8]; “inactive” in the test with MYC, MYC (gene 4609); “inactive” in test [9].

With `CCCC[C@H]1CN(CC2CCOCC2)C(=O)OC12CCN(C1(C)CCN(C(=O)c3c(C)ncnc3C)CC1)CC2`, the result in test [1], in test [2], in [3], in [4], in test [5] and in test [6] was inactive. In addition, the outcome was “inactive” in [7]; “inactive” in test [8]; “inactive” with MYC, MYC (gene 4609); “inactive” in [9].

In the case of `CS(=O)(=O)c1ccc([C@@H](C[C@H]2CCC(=O)C2)C(=O)Nc2cnccn2)cc1Cl`, the AC50 in test [1] is 16800 nM (active); in test [2] it was 1400 nM (active); in test [4], 1430 nM (active); in test [5], 1080 nM (active); in test [6], 934 nM (active); in test [7], 1410 nM (active). Also, the AC50 is 1140 nM (active) with MYC, MYC (gene 4609) and 1160 nM (active) in test [9]. In addition, the compound was called inactive in test [3] and in test [8].

With `CCCCCCCCCCCCCCOS(=O)(=O)O`, the compound was called inactive in [1], in test [2], in [3], in [4], in test [5] and in test [6]. For the same compound, the outcome in test [7] was “inactive”; in test [8] it was “inactive”; in the test with MYC, MYC (gene 4609) it was “inactive”; in [9] it was “inactive”.

Regarding `O=C(Oc1ccccc1)c1cccc(C(=O)Oc2ccccc2)c1`, the compound was classed as inactive in test [1], in [2], in test [3], in test [4], in [5] and in [6]. For the same compound, the outcome is “inactive” in [7]; “inactive” in test [8]; “inactive” with MYC, MYC (gene 4609); “inactive” in [9].

Consider `COC(=O)CCC(=O)OC`, for which the outcome in test [1], in [2], in test [3], in test [4], in test [5] and in test [6] was inactive. The outcome in test [7], in test [8] and in [9] was inactive.
